# USP30 inh – blocks human USP30 ubiquitin-rhodamine cleavage | purified USP30, Ub-rhodamine cleavage fluorescence | inhibition, % at 25 µM | 47,000 compounds, 5.3% hits
# OTUD3 block – human OTUD3 deubiquitinase inhibition. Q5T2D3. purified OTUD3, Ub-rhodamine fluorescence, 2 h. inhibition, % at 25 µM. 47,000 compounds, 0.7% hits. AID 1645858
# USP28 inh – human USP28 deubiquitinase inhibition | inhibition, % at 25 µM | Q96RU2 | AID 1645857 | purified USP28, Ub-rhodamine cleavage fluorescence, 30 min | 47,000 compounds, 3% hits
# Target sequence (Q96RU2 whole entry, looked up): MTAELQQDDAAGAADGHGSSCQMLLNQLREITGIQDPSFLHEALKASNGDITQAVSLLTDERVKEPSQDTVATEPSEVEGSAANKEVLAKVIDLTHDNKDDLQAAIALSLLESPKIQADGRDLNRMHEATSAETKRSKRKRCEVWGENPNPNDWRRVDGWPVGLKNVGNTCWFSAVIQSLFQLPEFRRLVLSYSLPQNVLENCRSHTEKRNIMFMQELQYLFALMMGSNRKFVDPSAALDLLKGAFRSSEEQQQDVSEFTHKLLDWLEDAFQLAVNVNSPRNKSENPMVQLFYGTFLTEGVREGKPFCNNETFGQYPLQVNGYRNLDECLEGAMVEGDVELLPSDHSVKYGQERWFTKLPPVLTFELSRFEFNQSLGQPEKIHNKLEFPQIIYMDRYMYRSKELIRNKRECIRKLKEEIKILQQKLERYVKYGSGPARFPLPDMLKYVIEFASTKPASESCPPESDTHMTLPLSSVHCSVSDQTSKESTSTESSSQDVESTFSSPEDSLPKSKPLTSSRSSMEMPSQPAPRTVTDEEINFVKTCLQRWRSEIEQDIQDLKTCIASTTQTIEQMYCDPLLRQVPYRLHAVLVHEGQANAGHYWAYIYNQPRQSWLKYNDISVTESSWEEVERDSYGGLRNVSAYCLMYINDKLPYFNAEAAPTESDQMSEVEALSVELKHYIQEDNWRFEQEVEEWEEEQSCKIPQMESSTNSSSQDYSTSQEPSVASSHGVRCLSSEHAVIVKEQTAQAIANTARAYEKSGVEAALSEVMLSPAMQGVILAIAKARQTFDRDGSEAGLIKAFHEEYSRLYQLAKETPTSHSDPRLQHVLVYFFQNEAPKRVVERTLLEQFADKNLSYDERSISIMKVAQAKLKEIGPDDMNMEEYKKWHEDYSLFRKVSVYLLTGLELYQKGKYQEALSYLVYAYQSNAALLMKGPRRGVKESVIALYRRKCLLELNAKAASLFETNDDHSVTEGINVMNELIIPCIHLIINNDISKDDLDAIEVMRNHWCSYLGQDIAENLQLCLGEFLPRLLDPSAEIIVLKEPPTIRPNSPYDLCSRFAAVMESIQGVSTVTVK
# USP17 block – human USP17-like deubiquitinase inhibition; A8MUK1; purified USP17, Ub-rhodamine cleavage fluorescence, 3 h; inhibition, % at 50 µM; 47,000 compounds, 6.5% hits; AID 1645855
# Starred values were filed as active, the others as inactive; . = not tested or not shown. Sampled rows, rich in hits. Any-hit rate of the full collection: about 11%. Rule as the data show it: active = inhibition above about 30%; inactive = the rest.
SMILES,USP30 inh,OTUD3 block,USP28 inh,USP17 block
O=C(COc1cccc(N2CCCC2=O)c1)Nc1ccc2c(c1)OCCO2,-14.0,0.0,36.4*,-3.1
Cc1cccc(CN2C(=O)c3ccccc3Sc3ccc(C(=O)NC4CCCC4)cc32)c1,0.4,-2.8,1.6,-5.9
CCc1ccc(C(=O)COC(=O)C(Cc2ccccc2)NC(=O)C2CCC(C)CC2)cc1 (stereo not drawn),-5.7,-0.9,-7.0,-1.0
C/C=C/C=C/CCc1c(O)cc(CC=C(C)C)c(O)c1C=O,-50.9,-2.1,14.7,45.0*
O=C(/C=C/c1ccc2c(c1)OCO2)Nc1nc2c(s1)COCC2,22.9,2.9,22.2,64.9*
O=C(c1ccc(Cn2c(=O)[nH]c3ccccc3c2=O)cc1)N1CCN(c2ccc(F)cc2)CC1,48.1*,11.3,17.9,10.0
CC(C)CCNc1ncnc2c1sc1nc(C(C)C)c3c(c12)CC(C)(C)OC3,7.4,4.9,2.9,14.2
CC(=O)N1C[C@H](c2ccccc2)[C@H]2CN(C(=O)c3ccc(=O)[nH]c3)CC[C@H]21,30.3*,12.7,14.7,7.3
O=C(Nc1ccc2c(c1)OCCO2)C1CCN(C(=O)c2ccccc2)CC1,20.8,18.0,76.2*,12.7
COc1ccc(N(CC(=O)NCc2ccc(Cl)cc2Cl)S(=O)(=O)c2ccccc2[N+](=O)[O-])c(OC)c1,13.3,10.7,8.7,1.4
CC(Nc1ccccc1)c1nc2scc(-c3ccccc3)c2c(=O)[nH]1 (stereo not drawn),1.1,-10.9,-7.5,14.6
COCCNC(=O)CN1C(=O)c2ccccc2Sc2ccc(C(=O)N3CCCC3)cc21,-50.3,-2.0,0.0,-0.5
O=C(CCc1ccc(S(=O)(=O)N2CCOCC2)cc1)Nc1ccc2c(c1)OCCO2,4.0,-7.8,61.3*,-7.0
Cc1ccccc1OCCCn1c(C2CC(=O)N(Cc3ccccc3)C2)nc2ccccc21 (stereo not drawn),48.6*,20.4,15.2,18.6
CCc1noc(Cn2cnc3c4ccccc4n(CC(=O)NC4CCCCC4)c3c2=O)n1,69.3*,25.0,53.1*,45.9*
COc1ccccc1NC(=O)COc1ccccc1-c1nnc(-c2ccccc2)o1,13.3,3.4,3.0,6.2
C[C@@H]1C(=O)O[C@H]2CC34[C@H]5C[C@@H](C(C)(C)C)C36[C@@H](OC(=O)[C@@H]6O)OC4(C(=O)O5)[C@]21O (stereo partly drawn),40.7*,7.7,8.5,20.2
O=C(Nc1ccc(-n2cccc2)cc1)c1cccc([N+](=O)[O-])c1,36.6*,-0.2,7.6,8.5
CC(C)c1nn2c(=O)c(NC(=O)c3ccccc3Cl)cnc2s1,0.0,-0.1,26.2,-0.3
Cc1cnc(C(=O)N2CCc3nc(C(N)=O)sc3CC2)cn1,-0.6,0.5,0.2,-6.0
CCCC(C)NC(=O)c1ccccc1-c1ccc(C(F)(F)F)cc1 (stereo not drawn),7.7,12.8,8.6,16.2
CC1Oc2ccccc2C(=O)N(Cc2ccc([N+](=O)[O-])cc2)C1=O (stereo not drawn),28.1,11.0,73.7*,2.7
Cc1cc(OCCOCCN2CCN(C)CC2)cc(C)c1Cl,4.6,0.0,33.2*,0.0
Cc1cc(C(=O)N2CCC(C3(C)NC(=O)NC3=O)CC2)sc1C (stereo not drawn),-111.1,-19.0,-31.1,-24.7
COc1ccc(C(=O)Nc2ccc3c(c2)OCCCO3)cn1,4.2,-0.2,31.7*,-0.4
SMILES,USP30 inh,OTUD3 block,USP28 inh,USP17 block
O=C(OC(C(=O)c1c[nH]c2ccccc12)c1ccccc1)c1ccc(N2CCCC2)c([N+](=O)[O-])c1 (stereo not drawn),17.3,14.0,15.3,8.8
O=C(CCc1nnc2n(Cc3ccccc3)c(=O)c3ccccc3n12)NCc1ccc2c(c1)OCO2,14.2,10.6,2.4,39.2*
CCc1nc2cc(NC(=O)c3cccc(N4CCCC4=O)c3)ccc2n1C,-50.5,-4.3,61.8*,-8.4
COc1ccc(-c2cc(C(C)=O)c(C)n2CCC(=O)Nc2ccc(C)cn2)cc1,-132.2,-37.9,-43.1,-44.4
NC(=O)/C=C/c1ccccc1,6.4,-3.0,-2.4,-0.2
COc1cccc(-c2cc(CC(=O)Nc3ccc(C(N)=O)cc3)no2)c1,-33.4,-9.1,17.7,-3.3
CC1CC(=O)N(Cc2ccc(F)cc2)c2ccccc2S1(=O)=O (stereo not drawn),19.1,11.5,12.4,15.9
O=C(NCCN1CCCCC1)c1[nH]nc2c1COc1ccccc1-2,22.1,9.9,10.3,8.7
COc1c2c(cc3c1C(C(=O)Nc1ccc(C)c(C)c1)N(C)CC3)OCO2 (stereo not drawn),-7.9,-5.6,-8.2,-11.9
C=C(CCC=C(C)C)[C@H]1CC[C@]2(C)[C@@H]1CC[C@@H]1[C@@]3(C)CCC(=O)C(C)(C)[C@@H]3CC[C@]12C,31.4*,19.1,16.1,40.5*
O=C(Nc1cccc(-c2nc3ncccc3o2)c1)c1cccc(-c2cc3ccccc3oc2=O)c1,67.2*,21.7,69.5*,68.0*
COc1ccc(C)cc1NC(=O)c1ccc(-n2nnnc2SC)cc1,51.8*,14.2,28.0,73.2*
Cc1ccccc1NC(=O)C1CCN(S(=O)(=O)c2ccc3c(c2)OCCCO3)CC1,74.1*,6.2,13.5,69.4*
COc1c2c(cc3c1C(CC(=O)c1c(O)c(OC)c4occc4c1OC)[N+](C)(C)CC3)OCO2 (stereo not drawn),38.7*,1.4,13.0,29.8
Cc1noc(C)c1CN1CCC(NC(=O)c2ccc3cc[nH]c3c2)CC1,-25.3,-9.3,-7.2,-20.3
O=C(Nc1ccc2nc3n(c(=O)c2c1)CCCC3)c1ccc2c(c1)OCO2,-42.1,-7.8,0.7,-8.2
OCC(O)Cc1ccccc1 (stereo not drawn),4.6,-16.4,-18.0,-22.4
N#Cc1nc(Cc2ccccc2)oc1N1CCN(c2ccccc2)CC1,-1.3,10.4,0.0,0.0
COc1ccc(CN2CCC3(CC2)OCCc2cnc(C)nc23)c(OC)c1,31.9*,13.1,-0.5,-16.6
Cc1nnc(-c2ccc3ccn(CC(=O)N4CCN(c5ccccc5)CC4)c3c2)o1,49.9*,72.8*,23.9,93.2*
COc1cccc(NC(=O)Cn2c(=O)n(CCCC(=O)NCc3ccco3)c(=O)c3ccccc32)c1,6.8,15.8,14.6,44.2*
COc1cccc(OCC(=O)Nc2ccc3c(c2)CCC(=O)N3Cc2ccccc2)c1,11.5,9.1,34.9*,20.4
CCC1CN(S(=O)(=O)c2ccc3c(c2)NC(=O)CCS3)c2cc(C)ccc2O1 (stereo not drawn),43.4*,13.5,13.3,19.6
Cc1ccc(S(=O)(=O)N2CCOCC2)cc1C(=O)c1nccn1C,-2.3,1.7,-0.2,-5.2
Cc1ccc(NC(=O)Cn2nc3cnc4ccccc4n3c2=O)cc1,-160.1,-27.3,-59.9,-91.8
SMILES,USP30 inh,OTUD3 block,USP28 inh,USP17 block
O=c1c2cc(Br)ccc2ncn1Cc1csc(-c2ccc(Cl)cc2)n1,-121.1,-25.0,-28.5,-29.5
O=C(Cc1cc(-c2ccc(F)cc2)on1)Nc1ccccc1C(F)(F)F,-54.0,-8.4,-18.9,38.6*
O=C(COC(=O)C1(c2ccc(Cl)cc2)CCCC1)c1ccc2c(c1)OCCO2,-20.7,-10.2,-7.1,-14.7
COC(=O)c1ccccc1NC(=O)CNc1cc(Cl)ccc1N1CCOCC1,-19.7,-12.9,-14.2,-10.8
CC(C)Cc1nc2sc3c(SCC(=O)Nc4ccc(Cl)cc4)ncnc3c2c2c1CCC2,9.1,4.3,3.3,13.4
COc1ccc(C(C(=O)NC2CCCC2)N(Cc2ccccc2Cl)C(=O)c2ccco2)cc1 (stereo not drawn),35.2*,10.6,6.0,11.0
COc1ccc(NC(=O)CSc2nnc(-c3ccco3)n2C)cc1OC,16.0,12.6,10.4,26.9
Cc1cccc(NC(=O)c2ccc(-c3noc(C)n3)cc2)n1,-9.8,-6.5,-9.2,.
O=C(Cc1ccccc1)N1CC[C@@H]2CN(CCc3ccccc3)S(=O)(=O)[C@@H]2CC1,-2.1,-2.6,-1.6,-14.0

# High-throughput results deposited in PubChem BioAssay by Buhrlage Lab, Dana-Farber Cancer Institute and Novartis Institutes for BioMedical Research (Cambridge, Mass).
